About 2,200 (0.71%) of roughly 310,000 compounds showed an effect of 50% or more. Effects have a minus sign here. The sample as a whole holds a higher share of strong results than the screen did.

The target in this assay is human ether-à-go-go-related gene (hERG) potassium channel (human, UniProt Q12809). In words: primary screen, population patch clamp on CHO cells stably expressing hERG; higher = less effect of the substance.
Sequence of human ether-à-go-go-related gene (hERG) potassium channel (Q12809 whole entry, looked up): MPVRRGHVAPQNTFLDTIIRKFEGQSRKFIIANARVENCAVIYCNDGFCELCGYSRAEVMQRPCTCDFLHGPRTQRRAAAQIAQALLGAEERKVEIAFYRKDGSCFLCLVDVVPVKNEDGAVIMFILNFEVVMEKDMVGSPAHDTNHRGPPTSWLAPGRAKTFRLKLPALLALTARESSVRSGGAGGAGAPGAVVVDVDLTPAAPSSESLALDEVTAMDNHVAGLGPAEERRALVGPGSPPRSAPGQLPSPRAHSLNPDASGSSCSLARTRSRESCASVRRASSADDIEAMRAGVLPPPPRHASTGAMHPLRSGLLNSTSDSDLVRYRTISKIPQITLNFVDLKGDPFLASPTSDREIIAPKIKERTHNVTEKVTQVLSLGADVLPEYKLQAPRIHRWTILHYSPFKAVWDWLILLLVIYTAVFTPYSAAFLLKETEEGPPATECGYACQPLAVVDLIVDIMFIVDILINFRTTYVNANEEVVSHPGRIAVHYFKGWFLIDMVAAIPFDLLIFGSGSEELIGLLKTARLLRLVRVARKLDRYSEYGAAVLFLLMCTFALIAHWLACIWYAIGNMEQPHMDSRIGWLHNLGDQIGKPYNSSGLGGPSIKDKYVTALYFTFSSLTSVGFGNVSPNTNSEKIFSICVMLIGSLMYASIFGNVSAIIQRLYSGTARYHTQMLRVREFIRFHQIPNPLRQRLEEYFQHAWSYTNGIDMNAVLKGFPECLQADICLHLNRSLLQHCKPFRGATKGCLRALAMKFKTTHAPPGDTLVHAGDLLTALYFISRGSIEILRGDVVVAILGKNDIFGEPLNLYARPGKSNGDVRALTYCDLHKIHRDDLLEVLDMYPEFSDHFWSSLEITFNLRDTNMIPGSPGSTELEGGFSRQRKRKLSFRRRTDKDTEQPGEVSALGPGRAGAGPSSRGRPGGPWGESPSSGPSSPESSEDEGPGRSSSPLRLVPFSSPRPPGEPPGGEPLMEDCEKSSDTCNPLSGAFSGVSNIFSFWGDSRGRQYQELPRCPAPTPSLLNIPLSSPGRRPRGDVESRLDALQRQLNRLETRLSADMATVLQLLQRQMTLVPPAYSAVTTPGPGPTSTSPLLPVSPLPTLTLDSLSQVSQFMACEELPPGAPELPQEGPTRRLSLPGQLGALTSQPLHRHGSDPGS
Take `COc1ccc2oc(=O)cc(CN3CCOCC3)c2c1`: the “hERG current change (%, negative = inhibition) at 1uM” value stood at 10.4%. To `Cc1ccc(Nc2nc(N)nc(CN3CCN(Cc4ccccc4)CC3)n2)cc1Cl` belongs -24.5%; to `COc1ccc(N2CCN(CC(O)COc3cc(C)cc(C)c3)CC2)cc1.Cl` (centres unmarked), -17.5%. The result for `CCOc1ccc(CCNC(=O)/C=C/c2ccco2)cc1OCC` reads -170%; that for `CCOc1ccc(N2C(=O)CC(N3CCc4ccccc43)C2=O)cc1` (centres unmarked), 5.06%; that for `CSc1ccc(/C=N/N2CCN(Cc3ccccc3Cl)CC2)cc1`, 9.96%.

Take `CC(=O)Nc1ncc(Cc2cccc(Cl)c2)s1`: the “hERG current change (%, negative = inhibition) at 1uM” value is listed as 9.23%.

In the case of `CCOC(=O)c1sc2nc(C)nc(NCc3cccnc3)c2c1C`, the “hERG current change (%, negative = inhibition) at 1uM” value is recorded as 10.8%.

On to `COCCn1nnnc1C(c1ccccc1OC)N1CCN(c2ccccc2)CC1.Cl` (centres unmarked), for which the “hERG current change (%, negative = inhibition) at 1uM” value was determined as 6.17%. In the case of `Cl.Clc1ccc(CN2C3=NCCCN3c3ccccc32)c(Cl)c1`, the “hERG current change (%, negative = inhibition) at 1uM” value is -28.2%. Regarding `CN1CCC(=NOc2ccc([N+](=O)[O-])cc2)CC1`, the “hERG current change (%, negative = inhibition) at 1uM” value is on record as -56%. To `COc1ccc(CC(NC(C)=O)C(=O)NC2CCN(C(=O)Nc3ccc(Cl)cc3)CC2)cc1OC` (centres unmarked) belongs 10.2%; to `COc1ccc(-c2[nH]ncc2CN2CCCC(C(=O)c3ccc(OC)cc3OC)C2)cc1` (centres unmarked), -47.3%. The result for `COc1cccc(CN(C)CC(=O)NCc2ccccc2Cl)c1OC` reads 10.6%; that for `O=C(Nc1c2c(nn1-c1ccc([N+](=O)[O-])cc1)CS(=O)(=O)C2)c1ccco1`, -24.1%; that for `Cc1ccc(C#CC[N+]2(C)CCCCC2)cc1.[Br-]`, 14.2%. The result for `COc1ccccc1Nc1c2ccccc2nc2ccccc12` reads -18.4%; that for `CCCN1C(=O)C2(C(C(=O)c3ccc(C)o3)=C(O)C(=O)N2CCCOC)c2ccccc21` (centres unmarked), 7.99%. On to `NC(=O)c1oc2ccccc2c1NC(=O)c1ccc(F)cc1`, for which the “hERG current change (%, negative = inhibition) at 1uM” value came out at 11.1%. For the compound `COc1ccc(CNC(=O)NCc2ccc(OC)c(OC)c2)cc1OC`, the “hERG current change (%, negative = inhibition) at 1uM” value was found to be 17.1%. To `O=C(NCc1cccnc1)Nc1ccc(Cl)cc1` belongs -18.3%; to `O=C(O)CCCCCCCCCCCc1ccccc1`, 12.7%. To `Cc1ccc(S(=O)(=O)NCCOCCNS(=O)(=O)c2ccc(C)cc2)cc1` belongs -2.18%; to `O=C(Nc1ccc(NC(=O)c2cccc([N+](=O)[O-])c2)cc1)c1cccc([N+](=O)[O-])c1`, 9.44%.

Regarding `O=C(Nc1ccccc1N1CCCCC1)c1cc(S(=O)(=O)N2CCOCC2)ccc1Cl`, the “hERG current change (%, negative = inhibition) at 1uM” value stood at 7.72%.

On to `COc1ccc(CN(C)C(=O)c2cc(S(=O)(=O)N3CCCCCC3)ccc2OC)cc1OC`, for which the “hERG current change (%, negative = inhibition) at 1uM” value is reported as 4.44%.

As to `O=C(O)CCC(=O)Nc1sc2c(c1C(=O)NCc1ccccc1)CCCC2`, the “hERG current change (%, negative = inhibition) at 1uM” value came to 0.699%. To `O=C(CN1CCN(CC(=O)Nc2ccc(OCc3ccccc3)cc2)CC1)Nc1ccc(F)cc1` belongs -81.5%. The result for `COCCNC(=S)Nc1ccc2nc(N3CCN(C)CC3)cc(C)c2c1` reads 9.02%; that for `COc1ccc(-n2nc3c(N4CCC(C(=O)NCCc5ccco5)CC4)nnc(C)c3c2C)cc1`, 19.1%. The result for `CCCCN1CNC(=S)N(c2cc(C)ccc2C)C1` reads 7.21%. For the compound `COc1ccc(CCN(C)C2CCCN(S(=O)(=O)N(C)C)C2)cc1OC` (centres unmarked), the “hERG current change (%, negative = inhibition) at 1uM” value is listed as 8.71%. On to `COc1cccc(NC(=O)CSc2nnc(-c3ccoc3C)n2-c2ccccc2)c1`, for which the “hERG current change (%, negative = inhibition) at 1uM” value was -17.5%. For `Cc1ccc(S(=O)(=O)N(CC(=O)NCc2ccncc2)Cc2ccc(F)cc2)cc1`, the “hERG current change (%, negative = inhibition) at 1uM” value was -75%.

`Cc1ccc(C(=O)N(C)Cc2ccc(N3CCOCC3)cc2)cc1S(=O)(=O)NCc1ccccc1`: the “hERG current change (%, negative = inhibition) at 1uM” value is 1.2%. For `Cc1cccn2c(=O)c3cc(C(=O)NCc4cccnc4)c(=N)n(C(C)C)c3nc12`, the “hERG current change (%, negative = inhibition) at 1uM” value is -67.3%.

On to `CCOc1ccc(CN(C)CC(=O)c2c(N)n(Cc3ccccc3)c(=O)n(CC)c2=O)cc1OC`, for which the “hERG current change (%, negative = inhibition) at 1uM” value is recorded as -82.5%. Take `Cc1ccc(NS(=O)(=O)c2ccc3c(c2)N(C)CCO3)cc1`: the “hERG current change (%, negative = inhibition) at 1uM” value is recorded as -79.6%. The result for `CCn1ccnc1CN1CCC(n2nccc2NC(=O)CCc2ccccc2)CC1` reads 15.9%.

In the case of `O=C(CSc1ncn[nH]1)c1cccc([N+](=O)[O-])c1`, the “hERG current change (%, negative = inhibition) at 1uM” value is given as 11.5%. The result for `Cc1ccc(Cn2c(SCCN3CCCCC3)nc3c2c(=O)n(C)c(=O)n3C)cc1` reads -67.1%; that for `COc1ccc(COC(=O)C2=C(C)NC(=O)NC2c2ccc(OC)c(OC)c2)cc1` (centres unmarked), 12.4%.

On to `CCCSC1=C(C#N)C(c2ccc(Cl)cc2Cl)CC(=O)N1` (centres unmarked), for which the “hERG current change (%, negative = inhibition) at 1uM” value turned out to be 11.8%. The result for `COCC1CCN(Cc2cn[nH]c2-c2ccc(OC)c(F)c2)C1` (centres unmarked) reads 3.17%.
